Compound activity deposited in PubChem by Johns Hopkins Ion Channel Center.
KCNQ2 block: inhibitors of rat KCNQ2 potassium channel; O88943; CHO-K1 KCNQ2, FluxOR thallium flux, 20 min; hits give low values; B-score at 10 µM; 310,000 tested, 1.1% active;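 active = fluorescence ratio B-score at most minus 3 library SDs, with starting brightness B-score within 2 library SDs, cut at about -5.5 in these data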
Target sequence (O88943 whole entry, looked up): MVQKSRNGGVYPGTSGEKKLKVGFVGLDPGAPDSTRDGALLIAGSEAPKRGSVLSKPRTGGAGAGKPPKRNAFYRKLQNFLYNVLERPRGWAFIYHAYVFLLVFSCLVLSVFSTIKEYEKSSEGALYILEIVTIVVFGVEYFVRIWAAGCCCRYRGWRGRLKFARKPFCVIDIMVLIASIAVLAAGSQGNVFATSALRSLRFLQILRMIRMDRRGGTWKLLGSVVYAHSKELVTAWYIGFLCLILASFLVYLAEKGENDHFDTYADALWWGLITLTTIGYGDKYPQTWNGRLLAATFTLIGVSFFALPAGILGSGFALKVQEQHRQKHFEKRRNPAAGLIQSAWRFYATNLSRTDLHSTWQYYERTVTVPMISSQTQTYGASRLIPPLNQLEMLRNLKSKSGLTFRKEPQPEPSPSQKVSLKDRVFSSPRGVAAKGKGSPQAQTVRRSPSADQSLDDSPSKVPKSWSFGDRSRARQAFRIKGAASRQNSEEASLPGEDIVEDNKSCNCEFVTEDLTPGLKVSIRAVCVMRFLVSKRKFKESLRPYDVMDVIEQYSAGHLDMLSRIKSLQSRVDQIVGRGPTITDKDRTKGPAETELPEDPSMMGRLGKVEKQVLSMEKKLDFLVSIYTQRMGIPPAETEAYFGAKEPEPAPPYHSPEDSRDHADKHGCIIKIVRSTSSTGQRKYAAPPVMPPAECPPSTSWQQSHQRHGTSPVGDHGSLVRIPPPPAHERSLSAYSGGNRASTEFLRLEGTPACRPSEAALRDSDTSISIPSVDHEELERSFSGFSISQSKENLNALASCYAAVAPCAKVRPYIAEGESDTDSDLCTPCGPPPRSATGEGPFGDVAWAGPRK
KCNQ2 pot: KCNQ2 (rat) channel potentiation; B-score at 10 µM; CHO-K1 KCNQ2, FluxOR thallium flux fluorescence; hits give high values; 310,000 tested, 0.54% active;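 active = fluorescence ratio B-score at least 3 SD of library B-scores, with initial fluorescence B-score within 3 of them, cut at about 5.3 in these data; same plate scores as AID 2156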;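 also: B-score of peak minus minimum over baseline fluorescence ratio after K+ and Tl+ stimulus; positive B-score means potentiation of KCNQ2 with more thallium influx and brighter signal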
Kir21 confirm: confirmation of mouse Kir2.1 potassium channel inhibitors; AID 2032; Tl flux remaining, % of negative control (hits give low values), % at 10 µM; Kir2.1-expressing cells, FluxOR thallium flux fluorescence; hits give low values; 2,300 tested, 41% active; shares compounds with KCNQ2 pot;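 active = Primary-screen hit whose thallium flux fell at least 3 control SD below untreated wells in both duplicates, with normal baseline fluorescence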;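 also: 0% = blank wells without stimulus and 100% = stimulated no-compound controls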
HEK293 ctr: alters thallium flux in parental HEK293 cells, Kir2.1 counter-screen. shares compounds with KCNQ2 pot. FluxOR thallium flux fluorescence; 0% = unstimulated blank wells. FluxOR signal as % of negative control (100 = no effect), % at 10 µM. 2,300 tested, 19% active;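 active = dye signal at least 3 control SD above or below untreated wells in both duplicates, raw fluorescence within 3, either direction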;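 also: percent is based on the flux ratio of peak minus minimum fluorescence over baseline F0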
CHO-K1 Tl ctr: parental CHO-K1 activity in KCNQ2 potentiator counter-screen. shares compounds with KCNQ2 pot. activity increase over 3SD of controls, % at 10 µM. parental CHO-K1 cells, FluxOR thallium flux fluorescence; zero = vehicle mean+3SD, 100% = vehicle-minus-blank window. 1,200 tested, 43% active;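 active = signal rise of at least 3 SD above the untreated control mean, in both duplicate wells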;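 also: counter screen of KCNQ2 potentiator hits so any rise reflects channel-independent effects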
KCNQ1 pot spec: selectivity of KCNQ2 potentiators: effect on human KCNQ1. shares compounds with KCNQ2 pot. CHO KCNQ1 stable, FluxOR thallium flux fluorescence; beyond 3SD, as % of vehicle-control signal. activation over 3SD threshold, % at 10 µM. 1,200 tested, 28% active;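 active = fluorescence ratio rise of at least 3 SD of vehicle wells above their mean, in both replicate wells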;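 also: 0% = vehicle mean plus 3 SD and 100% = vehicle minus unstimulated blank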
KCNQ2 pot confirm: rat KCNQ2 channel potentiator confirmation; 1,200 tested, 68% active; shares compounds with KCNQ2 pot; CHO-KCNQ2 cells, FluxOR thallium flux fluorescence; potentiation, less the hit threshold, % at 10 µM;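 active = fluorescence ratio rising 3 SD or more over the vehicle control mean in both replicates, plus primary screen hit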;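 also: peak minus minimum thallium fluorescence divided by baseline after K/Tl stimulus; 0% = vehicle mean plus 3 SD and 100% = vehicle minus unstimulated blank difference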
Kir2-1 sel: mouse Kir2.1 off-target activity of KCNQ2 potentiators; shares compounds with KCNQ2 pot; HEK293 Kir2.1, FluxOR thallium flux fluorescence; activity over 3SD threshold, % at 10 µM; 1,200 tested, 2% active; AID 2345;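 active = fluorescence ratio rise of at least 3 SD above the vehicle-control mean, seen in both replicates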;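 also: 0% = vehicle mean plus 3 SD and 100% = vehicle minus no-stimulus blank window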
KCNQ2 W236L MoA: potentiates the retigabine-insensitive rat KCNQ2 W236L mutant channel; shares compounds with KCNQ2 pot; CHO KCNQ2-W236L, automated patch clamp current; current increase over 3SD of negative controls (%), hits give high values, % at 25 µM; 940 tested, 10% active; AID 2558;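 active = current increase at least 3 SD of the untreated controls above them in both duplicate recordings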
Numbers without * were called inactive; i = inactive; . = no result shown. This is a sample that favours compounds with a hit; in the whole collection about 1.6% have one here.

SMILES | KCNQ2 block | KCNQ2 pot | Kir21 confirm | HEK293 ctr | others
COc1ccccc1C(=O)NC(=O)COC(=O)Cc1ccccc1[N+](=O)[O-] | i | . | . | .
CC(C)(C)OC(=O)N1CCC[C@H]1c1nnc(SCc2ccc(Cl)cc2)o1 | i | . | 52%* | 68%*
Cc1nn(C)c(C(=O)Nc2c(C)nn(Cc3c(F)c(F)c(F)c(F)c3F)c2C)c1Br | i | 1.4 | . | .
CC(C)(c1ccccc1)c1ccc(OCCCNCCO)cc1 | i | 1 | 28%* | i
COc1ccc(CNC(=O)c2csnn2)cc1 | i | . | . | .
COc1ccc(CCNCC(O)COc2cccc(Br)c2)cc1 (stereo not given) | i | 0.09 | 25%* | i
O=C(NC(=S)Nc1cccc(C(F)(F)F)c1)c1csnn1 | i | 18* | i | 442%* | CHO-K1 Tl ctr=-18;KCNQ1 pot spec=-11;KCNQ2 pot confirm=80*;Kir2-1 sel=-17;KCNQ2 W236L MoA=i
CCCCCCOc1ccc(N2C(=O)CC(SC(=NCC)NCC)C2=O)cc1 (stereo not given) | i | . | . | .
CCc1ccc(NC(=O)[C@H](Cc2c[nH]c3ccccc23)NC(=O)[C@@H]2Cc3ccccc3CN2)cc1 | i | . | . | .
COC(=O)C1(C)NC(c2ccccc2C)C2C(=O)N(c3ccccc3)C(=O)C21 (stereo not given) | i | 0.15 | . | .
COc1ccc(N2CC(C(=O)Nc3cc(C)ccn3)CC2=O)cc1 (stereo not given) | i | 0.94 | . | .
CC(=O)c1sc(NC(=O)CCN2C(=O)c3ccccc3C2=O)nc1C | i | 0.31 | . | .
COc1ccc(CC(=O)NC2CCCCCC2)c(OC)c1 | i | . | . | .
O=C(NC(=S)Nc1ccccc1)c1ccc(-c2ccccc2)cc1 | i | 0.29 | . | .
Cc1ccc(OCCSc2nc(NC(C)C)nc(NC(C)C)n2)cc1 | i | . | . | .
COc1ccc(C)cc1NC(=O)C(Sc1nncn1C)c1ccccc1 (stereo not given) | i | . | . | .
C=CCn1c(=S)[nH]c2ccc(Br)cc2c1=O | i | 5.9* | i | i | CHO-K1 Tl ctr=-9;KCNQ1 pot spec=-38;KCNQ2 pot confirm=-5;Kir2-1 sel=-36;KCNQ2 W236L MoA=i
CC(C)(C)c1ccc(C(=O)NC(=S)N2CCCC2)cc1 | i | 2.1 | . | .
COc1ccc(S(=O)(=O)Nc2c(O)ccc3ccccc23)cc1OC | i | 8* | i | i | CHO-K1 Tl ctr=29*;KCNQ1 pot spec=1.9*;KCNQ2 pot confirm=23*;Kir2-1 sel=-50;KCNQ2 W236L MoA=i
O=C(CN1C(=O)NC2(CCOc3ccccc32)C1=O)c1ccc(Br)cc1 (stereo not given) | i | . | . | .
Nc1ccc(Sc2ccc([N+](=O)[O-])cc2)cc1 | i | 0.29 | . | .
Cc1cc(C)n(-c2nc3ccccc3nc2N2CCN(S(=O)(=O)c3ccc(F)c(C)c3)CC2)n1 | i | . | . | .
CC1(C)CNc2cc([N+](=O)[O-])ccc2S1 | i | . | . | .
Cc1ccc(CN2CCC(c3cc(-c4ccc(Cl)cc4)n[nH]3)CC2)cc1 | i | . | . | .
CC(C)=CCC/C(C)=C/CC(C)(C)CNCCN1CCNCC1 | i | . | i | i
SMILES | KCNQ2 block | KCNQ2 pot | Kir21 confirm | HEK293 ctr | others
OCCNCc1cc(Br)ccc1OCc1ccc(Cl)cc1 | i | 0.2 | . | .
OC(CNCC1CCCO1)Cn1c2ccccc2c2ccccc21 (stereo not given) | i | . | . | .
O=C(O)/C=C/C(=O)NNc1ncnc2ccccc12 | i | . | . | .
CCOc1cccc2sc(N3CCN(C(=O)c4ccc5ncsc5c4)CC3)nc12 | i | . | . | .
CCCCN(CCCNC(=O)CN1C(=O)COc2ccc(S(=O)(=O)N3CCC(C)CC3)cc21)Cc1ccccc1 | i | 0.9 | 66%* | i
O=C(C1=C[C@H](c2ccccc2)C[C@H](OCc2ccc(CO)cc2)O1)N1CCN(Cc2ccccc2)CC1 | i | . | . | .
COc1cccc(OC)c1C(=O)NC(=S)N1CCCCC1c1cccnc1 (stereo not given) | i | 0.24 | . | .
CCN(CC)c1ccc(NC(=O)c2cccc(F)c2)c(C)c1 | i | 17* | i | i | CHO-K1 Tl ctr=-12;KCNQ1 pot spec=-8;KCNQ2 pot confirm=49*;Kir2-1 sel=-25;KCNQ2 W236L MoA=i
O=[N+]([O-])c1ccc(Sc2nccn2Cc2ccccc2)c([N+](=O)[O-])c1 | i | . | 52%* | i
CCCCCCNC(=O)Nc1ccccc1 | i | 5.9* | i | i | CHO-K1 Tl ctr=-8;KCNQ1 pot spec=-11;KCNQ2 pot confirm=3.7*;Kir2-1 sel=-24;KCNQ2 W236L MoA=i
COc1ccc(CNC(=O)COC(=O)c2cccs2)cc1 | i | . | . | .
Cn1cnc([N+](=O)[O-])c1S(=O)(=O)c1ccc(Cl)cc1 | i | . | 70%* | 68%*
Nn1c(SC/C=C/c2ccccc2)nnc1-c1ccco1 | i | 0.02 | . | .
CC1CCN(C(=O)CSc2nnc(-c3ccccc3F)o2)CC1 | i | 1.2 | . | .
CN(C)c1nc(SCC(=O)Nc2ccc(Cl)c(Cl)c2)nc(N2CCOCC2)n1 | i | 1.5 | . | .
Nc1c(N(CCC2=CCCCC2)C(=O)c2ccco2)c(=O)[nH]c(=O)n1Cc1ccccc1 | i | . | . | .
OC(CNCc1ccccc1F)COc1cccc2ccccc12 (stereo not given) | i | . | 72%* | i
Cc1ccccc1NC(=S)NC(=O)c1cc(-c2ccccc2)nc2ccccc12 | i | 6.2* | i | i | CHO-K1 Tl ctr=-11;KCNQ1 pot spec=8.8*;KCNQ2 pot confirm=-22;Kir2-1 sel=-18
COc1ccc(CN2C(=O)CN=C2Nc2cc(C)ccc2C)cc1 | i | 15* | i | i | CHO-K1 Tl ctr=0.6*;KCNQ1 pot spec=9.2*;KCNQ2 pot confirm=-33;Kir2-1 sel=-41
O=c1c2cccnc2[nH]c(=S)n1CCC1=CCCCC1 | i | 12* | i | 278%* | CHO-K1 Tl ctr=7.6*;KCNQ1 pot spec=-14;KCNQ2 pot confirm=48*;Kir2-1 sel=-23;KCNQ2 W236L MoA=i
CN1CCC(OC(=O)c2ccc(Br)cc2)CC1 | i | 0.43 | . | .
Cc1ccccc1C1NC(=O)Cc2ccccc21 (stereo not given) | i | 0.31 | . | .
CCCn1c(=S)[nH]c2ccccc2c1=O | i | 1.2 | . | .
Cc1ccc(S(=O)(=O)N2CCCNCC2)cc1 | i | 0.39 | . | .
COc1cccc(OCC(=O)NNC(=O)c2ccc3ccccc3c2)c1 | i | 0.19 | . | .
NS(=O)(=O)c1ccc(CCNC(=O)CN2CCC(Cc3ccccc3)CC2)cc1 | i | 0.06 | . | .
